In PubChem BioAssay (NCATS):
Inconclusive results are not listed. Calls of active or inactive are those of the source. The call rests on the fitted dose curve; in most records, active means well fitted inhibition curve with a large enough effect; inconclusive means small, poorly fitted or top-dose-only effect; inactive means flat fitted curve, though single readings scatter.

Columns and labels:
Assay in all cases: qHTS profiling for inhibitors of Plasmodium falciparum proliferation (AID 504749); further: nearly all actives have a fitted effect of over 60% in size
CP260 = conditions: P. falciparum in erythrocytes, SYBR Green DNA, 72 h; series mostly up to 12.8 µM
How it was run: (§1)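 SYBR Green fluorescence (ex 485 nm, em 535 nm) reports parasite DNA after 72 h compound exposure of infected red cells at 0.3% parasitemia, 2.5% hematocrit; signal normalized to 0.29 uM artemisinin and vehicle wells.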

CP262 = conditions: P. falciparum in erythrocytes, SYBR Green DNA, 72 h; series mostly up to 12.8 µM
How it was run: as §1

CP265 = conditions: P. falciparum in erythrocytes, SYBR Green DNA, 72 h; series mostly up to 12.8 µM
How it was run: as §1

CP266 = conditions: P. falciparum in erythrocytes, SYBR Green DNA, 72 h; series mostly up to 28.7 µM
How it was run: as §1

CP268 = conditions: P. falciparum in erythrocytes, SYBR Green DNA, 72 h; series mostly up to 12.8 µM
How it was run: as §1

CP269 = conditions: P. falciparum in erythrocytes, SYBR Green DNA, 72 h; series mostly up to 12.8 µM
How it was run: as §1

CP286 = conditions: P. falciparum in erythrocytes, SYBR Green DNA, 72 h; series mostly up to 12.8 µM
How it was run: as §1

CP291 = conditions: P. falciparum in erythrocytes, SYBR Green DNA, 72 h; series mostly up to 12.8 µM
How it was run: as §1

CP297 = conditions: P. falciparum in erythrocytes, SYBR Green DNA, 72 h; series mostly up to 12.8 µM
How it was run: as §1

CP305 = conditions: P. falciparum in erythrocytes, SYBR Green DNA, 72 h; series mostly up to 12.8 µM
How it was run: as §1

CP325 = conditions: P. falciparum in erythrocytes, SYBR Green DNA, 72 h; series mostly up to 12.8 µM
How it was run: as §1

CP329 = conditions: P. falciparum in erythrocytes, SYBR Green DNA, 72 h; series mostly up to 12.8 µM
How it was run: as §1

CP335 = conditions: P. falciparum in erythrocytes, SYBR Green DNA, 72 h; series mostly up to 12.8 µM
How it was run: as §1

DFO2036 = conditions: P. falciparum in erythrocytes, SYBR Green DNA, 72 h; series mostly up to 12.8 µM
How it was run: as §1

DIV14 = conditions: P. falciparum in erythrocytes, SYBR Green DNA, 72 h; series mostly up to 12.8 µM
How it was run: as §1

DIV17 = conditions: P. falciparum in erythrocytes, SYBR Green DNA, 72 h; series mostly up to 12.8 µM
How it was run: as §1

DIV30 = conditions: P. falciparum in erythrocytes, SYBR Green DNA, 72 h; series mostly up to 12.8 µM
How it was run: as §1

Dd2 = conditions: P. falciparum in erythrocytes, SYBR Green DNA, 72 h; series mostly up to 12.8 µM
How it was run: as §1

ECU = conditions: P. falciparum in erythrocytes, SYBR Green DNA, 72 h; series mostly up to 12.8 µM
How it was run: as §1

FAB9 = conditions: P. falciparum in erythrocytes, SYBR Green DNA, 72 h; series mostly up to 12.8 µM
How it was run: as §1

GB4 = conditions: P. falciparum in erythrocytes, SYBR Green DNA, 72 h; series mostly up to 12.8 µM
How it was run: as §1

HB3 = conditions: P. falciparum in erythrocytes, SYBR Green DNA, 72 h; series mostly up to 12.8 µM
How it was run: as §1

ICS = conditions: P. falciparum in erythrocytes, SYBR Green DNA, 72 h; series mostly up to 12.8 µM
How it was run: as §1

JCK = conditions: P. falciparum in erythrocytes, SYBR Green DNA, 72 h; series mostly up to 12.8 µM
How it was run: as §1

P93_24 = conditions: P. falciparum in erythrocytes, SYBR Green DNA, 72 h; series mostly up to 12.8 µM
How it was run: as §1

P94_40 = conditions: P. falciparum in erythrocytes, SYBR Green DNA, 72 h; series mostly up to 12.8 µM
How it was run: as §1

PAD = conditions: P. falciparum in erythrocytes, SYBR Green DNA, 72 h; series mostly up to 12.8 µM
How it was run: as §1

PC15 = conditions: P. falciparum in erythrocytes, SYBR Green DNA, 72 h; series mostly up to 12.8 µM
How it was run: as §1

PC26 = conditions: P. falciparum in erythrocytes, SYBR Green DNA, 72 h; series mostly up to 12.8 µM
How it was run: as §1

PC49 = conditions: P. falciparum in erythrocytes, SYBR Green DNA, 72 h; series mostly up to 12.8 µM
How it was run: as §1

SC27B = conditions: P. falciparum in erythrocytes, SYBR Green DNA, 72 h; series mostly up to 12.8 µM
How it was run: as §1

TAB109 = conditions: P. falciparum in erythrocytes, SYBR Green DNA, 72 h; series mostly up to 12.8 µM
How it was run: as §1

TAB113 = conditions: P. falciparum in erythrocytes, SYBR Green DNA, 72 h; series mostly up to 12.8 µM
How it was run: as §1

TAB165 = conditions: P. falciparum in erythrocytes, SYBR Green DNA, 72 h; series mostly up to 12.8 µM
How it was run: as §1

W2 = conditions: P. falciparum in erythrocytes, SYBR Green DNA, 72 h; series mostly up to 12.8 µM
How it was run: as §1

Measured: Potency

O=c1[nH]cnc2c1ncn2C1OC(CO)C(O)C1O (stereo not given)
inactive: CP260 | CP262 | CP265 | CP266 | CP268 | CP269 | CP286 | CP291 | CP297 | CP305 | CP325 | CP329 | CP335 | DFO2036 | DIV14 | DIV17 | DIV30 | Dd2 | ECU | FAB9 | GB4 | HB3 | ICS | JCK | P93_24 | P94_40 | PAD | PC15 | PC26 | PC49 | SC27B | TAB109 | TAB113 | TAB165 | W2
